# The sample as a whole holds a higher share of the strongest signals than the screen did.
# B1: CFEM-CGl (Candida glabrata), Q6FRS0 (protein)
# chain: VLATPPACLLACVAQVSKQSSQCHTLNQVGCFCENENTAIKNCLDSICPNGNSDAAYTAFKNSCGDVGKAVASV
# What was measured:
# Assay in all cases: glycan array binding signal (z-score within array); higher = stronger binding
# Details in all cases: glycan notation: IUPAC condensed, linker removed
# [1] = target: Fuc(a1-2)Gal(b1-3)GalNAc(a1-3)[Fuc(a1-2)]Gal(b1-4)Glc
# Procedure, shortened: (§1)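 Negative Z-scores can be read as non-binding. The Z-score is calculated within each array and then averaged across arrays of one protein sequence at different concentrations or buffers and across linkers. Arrays, 3228 in all, were curated from the Consortium for Functional Glycomics database and kept only where the protein sequence was available.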
# [2] = target: Fuc(a1-2)Gal(b1-3)GlcNAc(b1-2)Man(a1-3)[Fuc(a1-2)Gal(b1-3)GlcNAc(b1-2)Man(a1-6)]Man(b1-4)GlcNAc(b1-4)[Fuc(a1-6)]GlcNAc
# Procedure, shortened: as §1
# [3] = target: Fuc(a1-2)Gal(b1-4)GlcNAc(b1-3)Gal(b1-4)GlcNAc
# Procedure, shortened: as §1
# [4] = target: Fuc(a1-2)Gal(b1-4)GlcNAc(b1-3)Gal(b1-4)GlcNAc(b1-2)Man(a1-3)[Fuc(a1-2)Gal(b1-4)GlcNAc(b1-3)Gal(b1-4)GlcNAc(b1-2)Man(a1-6)]Man(b1-4)GlcNAc(b1-4)GlcNAc
# Procedure, shortened: as §1
# [5] = target: Fuc(a1-2)Gal(b1-4)GlcNAc(b1-3)GalNAc
# Procedure, shortened: as §1
# [6] = target: Fuc(a1-2)Gal(b1-4)GlcNAc(b1-6)GalNAc
# Procedure, shortened: as §1
# [7] = target: Fuc(a1-2)Gal(b1-4)GlcNAc6S
# Procedure, shortened: as §1
# [8] = target: Fuc(a1-2)[GalNAc(a1-3)]Gal(b1-3)GalNAc(a1-3)[Fuc(a1-2)]Gal(b1-4)GlcNAc
# Procedure, shortened: as §1
# [9] = target: Fuc(a1-2)[GalNAc(a1-3)]Gal(b1-4)GlcNAc(b1-2)Man(a1-3)[Fuc(a1-2)[GalNAc(a1-3)]Gal(b1-4)GlcNAc(b1-2)Man(a1-6)]Man(b1-4)GlcNAc(b1-4)[Fuc(a1-6)]GlcNAc
# Procedure, shortened: as §1
# [10] = target: Fuc(a1-2)[GalNAc(a1-3)]Gal(b1-4)[Fuc(a1-3)]GlcNAc(b1-3)GalNAc
# Procedure, shortened: as §1
# [11] = target: Fuc(a1-3)[Gal(b1-4)]GlcNAc(b1-2)Man(a1-3)[Fuc(a1-3)[Gal(b1-4)]GlcNAc(b1-2)Man(a1-6)]Man(b1-4)GlcNAc(b1-4)[Fuc(a1-6)]GlcNAc
# Procedure, shortened: as §1
# [12] = target: Fuc(a1-3)[Gal(b1-4)]GlcNAc(b1-3)Gal(b1-3)[Fuc(a1-4)]GlcNAc
# Procedure, shortened: as §1
# Fuc(b1-3)GlcNAc = target: Fuc(b1-3)GlcNAc
# Procedure, shortened: as §1
# Gal(a1-4)Gal(b1-4)Glc = target: Gal(a1-4)Gal(b1-4)Glc
# Procedure, shortened: as §1
# Gal(b1-3)Gal = target: Gal(b1-3)Gal
# Procedure, shortened: as §1
# Gal(b1-3)Gal(b1-4)GlcNAc = target: Gal(b1-3)Gal(b1-4)GlcNAc
# Procedure, shortened: as §1
# [13] = target: Gal(b1-3)GalNAc(a1-3)[Fuc(a1-2)]Gal(b1-4)Glc
# Procedure, shortened: as §1
# Gal(b1-3)GalNAc(b1-3)Gal = target: Gal(b1-3)GalNAc(b1-3)Gal
# Procedure, shortened: as §1
# [14] = target: Gal(b1-3)GalNAc(b1-4)Gal(b1-4)Glc
# Procedure, shortened: as §1
# [15] = target: Gal(b1-3)GlcNAc(b1-2)Man(a1-3)[Gal(b1-3)GlcNAc(b1-2)Man(a1-6)]Man(b1-4)GlcNAc(b1-4)GlcNAc
# Procedure, shortened: as §1
# [16] = target: Gal(b1-3)GlcNAc(b1-3)Gal(b1-4)[Fuc(a1-3)]GlcNAc
# Procedure, shortened: as §1
# [17] = target: Gal(b1-3)[Fuc(a1-4)]GlcNAc(b1-2)Man(a1-3)[Gal(b1-3)[Fuc(a1-4)]GlcNAc(b1-2)Man(a1-6)]Man(b1-4)GlcNAc(b1-4)[Fuc(a1-6)]GlcNAc
# Procedure, shortened: as §1
# [18] = target: Gal(b1-3)[Neu5Ac(a2-6)]GalNAc
# Procedure, shortened: as §1
# [19] = target: Gal(b1-4)GlcNAc(b1-3)Gal(b1-4)GlcNAc(b1-2)Man(a1-3)[Gal(b1-4)GlcNAc(b1-3)Gal(b1-4)GlcNAc(b1-2)Man(a1-6)]Man(b1-4)GlcNAc(b1-4)GlcNAc
# Procedure, shortened: as §1
# [20] = target: Gal(b1-4)GlcNAc(b1-3)Gal(b1-4)GlcNAc(b1-3)Gal(b1-4)GlcNAc(b1-3)Gal(b1-4)GlcNAc(b1-2)[Gal(b1-4)GlcNAc(b1-3)Gal(b1-4)GlcNAc(b1-3)Gal(b1-4)GlcNAc(b1-3)Gal(b1-4)GlcNAc(b1-6)]Man(a1-6)[Gal(b1-4)GlcNAc(b1-3)Gal(b1-4)GlcNAc(b1-3)Gal(b1-4)GlcNAc(b1-3)Gal(b1-4)GlcNAc(b1-2)Man(a1-3)]Man(b1-4)GlcNAc(b1-4)[Fuc(a1-6)]GlcNAc
# Procedure, shortened: as §1
# [21] = target: Gal(b1-4)GlcNAc(b1-3)Gal(b1-4)GlcNAc(b1-3)GalNAc
# Procedure, shortened: as §1
# [22] = target: Gal(b1-4)GlcNAc(b1-3)Gal(b1-4)[Fuc(a1-3)]GlcNAc(b1-3)Gal(b1-4)[Fuc(a1-3)]GlcNAc
# Procedure, shortened: as §1
# [23] = target: Gal(b1-4)GlcNAc(b1-3)[Gal(b1-4)GlcNAc(b1-6)]Gal(b1-4)GlcNAc
# Procedure, shortened: as §1
# [24] = target: Gal3S(b1-4)[Fuc(a1-3)]GlcNAc
# Procedure, shortened: as §1
# GlcA(b1-3)GlcNAc = target: GlcA(b1-3)GlcNAc
# Procedure, shortened: as §1
# [25] = target: GlcNAc(a1-4)Gal(b1-4)GlcNAc(b1-3)Gal(b1-4)Glc
# Procedure, shortened: as §1
# [26] = target: GlcNAc(b1-2)[GlcNAc(b1-4)]Man(a1-3)[GlcNAc(b1-4)][GlcNAc(b1-2)[GlcNAc(b1-6)]Man(a1-6)]Man(b1-4)GlcNAc(b1-4)[Fuc(a1-6)]GlcNAc
# Procedure, shortened: as §1
# [27] = target: GlcNAc(b1-3)Gal(b1-4)GlcNAc(b1-3)Gal(b1-4)GlcNAc(b1-2)Man(a1-3)[GlcNAc(b1-3)Gal(b1-4)GlcNAc(b1-3)Gal(b1-4)GlcNAc(b1-2)Man(a1-6)]Man(b1-4)GlcNAc(b1-4)GlcNAc
# Procedure, shortened: as §1
# [28] = target: GlcNAc(b1-3)Gal(b1-4)GlcNAc(b1-3)Gal(b1-4)GlcNAc(b1-3)Gal(b1-4)GlcNAc(b1-3)Gal(b1-4)GlcNAc(b1-2)Man(a1-3)[GlcNAc(b1-3)Gal(b1-4)GlcNAc(b1-3)Gal(b1-4)GlcNAc(b1-3)Gal(b1-4)GlcNAc(b1-3)Gal(b1-4)GlcNAc(b1-2)Man(a1-6)]Man(b1-4)GlcNAc(b1-4)GlcNAc
# Procedure, shortened: as §1
# [29] = target: GlcNAc(b1-3)[GlcNAc(b1-6)]Gal(b1-4)GlcNAc
# Procedure, shortened: as §1
# [30] = target: GlcNAc(b1-4)GlcNAc(b1-4)GlcNAc(b1-4)GlcNAc(b1-4)GlcNAc(b1-4)GlcNAc
# Procedure, shortened: as §1
# Kdn(a2-3)Gal(b1-3)GlcNAc = target: Kdn(a2-3)Gal(b1-3)GlcNAc
# Procedure, shortened: as §1
# [31] = target: Man(a1-3)[Man(a1-6)]Man(a1-6)[Man(a1-3)]Man(b1-4)GlcNAc(b1-4)GlcNAc
# Procedure, shortened: as §1
# [32] = target: Neu5Ac(a2-3)Gal(b1-3)GalNAc(b1-4)[Neu5Ac(a2-8)Neu5Ac(a2-3)]Gal(b1-4)Glc
# Procedure, shortened: as §1
# [33] = target: Neu5Ac(a2-3)Gal(b1-3)GalNAc6S
# Procedure, shortened: as §1
# [34] = target: Neu5Ac(a2-3)Gal(b1-3)GlcNAc(b1-3)Gal(b1-4)GlcNAc
# Procedure, shortened: as §1
# [35] = target: Neu5Ac(a2-3)Gal(b1-3)[Fuc(a1-4)]GlcNAc
# Procedure, shortened: as §1
# [36] = target: Neu5Ac(a2-3)Gal(b1-4)GlcNAc(b1-2)Man(a1-3)[Neu5Ac(a2-3)Gal(b1-4)GlcNAc(b1-2)Man(a1-6)]Man(b1-4)GlcNAc(b1-4)GlcNAc
# Procedure, shortened: as §1
# [37] = target: Neu5Ac(a2-3)Gal(b1-4)GlcNAc6S
# Procedure, shortened: as §1
# [38] = target: Neu5Ac(a2-3)Gal(b1-4)[Fuc(a1-3)]GlcNAc(b1-3)Gal
# Procedure, shortened: as §1
# [39] = target: Neu5Ac(a2-3)Gal(b1-4)[Fuc(a1-3)]GlcNAc(b1-3)GalNAc
# Procedure, shortened: as §1
# [40] = target: Neu5Ac(a2-3)Gal(b1-4)[Fuc(a1-3)]GlcNAc(b1-6)[Gal(b1-3)]GalNAc
# Procedure, shortened: as §1
# [41] = target: Neu5Ac(a2-3)GalNAc(b1-4)GlcNAc
# Procedure, shortened: as §1
# [42] = target: Neu5Ac(a2-3)[Neu5Ac(a2-6)]GalNAc
# Procedure, shortened: as §1
# [43] = target: Neu5Ac(a2-6)Gal(b1-3)GlcNAc(b1-3)[Gal(b1-4)GlcNAc(b1-6)]Gal(b1-4)Glc
# Procedure, shortened: as §1
# [44] = target: Neu5Ac(a2-6)Gal(b1-4)GlcNAc(b1-3)Gal(b1-4)GlcNAc(b1-3)Gal(b1-4)GlcNAc(b1-2)Man(a1-3)[Neu5Ac(a2-6)Gal(b1-4)GlcNAc(b1-3)Gal(b1-4)GlcNAc(b1-3)Gal(b1-4)GlcNAc(b1-2)Man(a1-6)]GalNAc
# Procedure, shortened: as §1
# Neu5Ac(b2-6)GalNAc = target: Neu5Ac(b2-6)GalNAc
# Procedure, shortened: as §1
# [45] = target: Neu5Ac9Ac(a2-3)Gal(b1-4)GlcNAc
# Procedure, shortened: as §1
# [46] = target: Neu5Gc(a2-3)Gal(b1-4)GlcNAc
# Procedure, shortened: as §1
binder,measurement,setting,value
B1,glycan array binding signal (z-score),[1],-0.334
same,glycan array binding signal (z-score),[2],-0.163
same,glycan array binding signal (z-score),[3],-0.233
same,glycan array binding signal (z-score),[4],-0.168
same,glycan array binding signal (z-score),[5],8.8
same,glycan array binding signal (z-score),[6],0.206
same,glycan array binding signal (z-score),[7],-0.397
same,glycan array binding signal (z-score),[8],-0.609
same,glycan array binding signal (z-score),[9],-0.183
same,glycan array binding signal (z-score),[10],4.55
same,glycan array binding signal (z-score),[11],-0.347
same,glycan array binding signal (z-score),[12],-0.484
same,glycan array binding signal (z-score),Fuc(b1-3)GlcNAc,-0.346
same,glycan array binding signal (z-score),Gal(a1-4)Gal(b1-4)Glc,-0.153
same,glycan array binding signal (z-score),Gal(b1-3)Gal,3.15
same,glycan array binding signal (z-score),Gal(b1-3)Gal(b1-4)GlcNAc,2.81
same,glycan array binding signal (z-score),[13],0.176
same,glycan array binding signal (z-score),Gal(b1-3)GalNAc(b1-3)Gal,6.73
same,glycan array binding signal (z-score),[14],9.88
same,glycan array binding signal (z-score),[15],-0.248
same,glycan array binding signal (z-score),[16],-0.497
same,glycan array binding signal (z-score),[17],-0.165
same,glycan array binding signal (z-score),[18],2.93
same,glycan array binding signal (z-score),[19],4.99
same,glycan array binding signal (z-score),[20],0.09
same,glycan array binding signal (z-score),[21],0.84
same,glycan array binding signal (z-score),[22],-0.249
same,glycan array binding signal (z-score),[23],-0.249
same,glycan array binding signal (z-score),[24],-0.353
same,glycan array binding signal (z-score),GlcA(b1-3)GlcNAc,-0.457
same,glycan array binding signal (z-score),[25],-0.384
same,glycan array binding signal (z-score),[26],-0.628
same,glycan array binding signal (z-score),[27],3.84
same,glycan array binding signal (z-score),[28],-0.264
same,glycan array binding signal (z-score),[29],-0.258
same,glycan array binding signal (z-score),[30],0.197
same,glycan array binding signal (z-score),Kdn(a2-3)Gal(b1-3)GlcNAc,-0.288
same,glycan array binding signal (z-score),[31],-0.003
same,glycan array binding signal (z-score),[32],-0.372
same,glycan array binding signal (z-score),[33],0.752
same,glycan array binding signal (z-score),[34],-0.343
same,glycan array binding signal (z-score),[35],-0.12
same,glycan array binding signal (z-score),[36],-0.517
same,glycan array binding signal (z-score),[37],-0.111
same,glycan array binding signal (z-score),[38],-0.311
same,glycan array binding signal (z-score),[39],3.44
same,glycan array binding signal (z-score),[40],0.977
same,glycan array binding signal (z-score),[41],-0.449
same,glycan array binding signal (z-score),[42],-0.425
same,glycan array binding signal (z-score),[43],-0.355
same,glycan array binding signal (z-score),[44],4.31
same,glycan array binding signal (z-score),Neu5Ac(b2-6)GalNAc,0.161
same,glycan array binding signal (z-score),[45],-0.485
same,glycan array binding signal (z-score),[46],-0.194

# Source: the supplement of paper PMC8728848
